GRIN3A LBD mod: binders of NR3A ligand-binding domain, primary screen, biophysical, differential scanning fluorimetry, uHTS. 340,000 compounds, 2.5% hits. Glutamate receptor ionotropic, NMDA 3A (GRIN3A) ligand-binding domain. NR3A LBD differential scanning fluorimetry, Tm shift; 0% = protein alone, 100% = glycine-bound protein. Tm shift relative to glycine control, % at 25 µM. AID 1259313, 2017;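 active = melting temperature shift of at least 10% of the positive control shift, at one fixed dose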
KLK7 zymogen act: proKLK7 zymogen activators, primary screen, biochemical, fluorescence intensity. Kallikrein-7 (Homo sapiens), P49862. purified proKLK7, EDANS-DABCYL substrate fluorescence; 100% is mature enzyme control, 0% vehicle. activation, % at 7 µM. 370,000 compounds, 0.9% hits;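 active = activation above the mean of all tested compounds plus 3 SD, computed per campaign excluding outliers beyond control limits, cut at about 13% in these data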
Target sequence (P49862 whole entry, looked up): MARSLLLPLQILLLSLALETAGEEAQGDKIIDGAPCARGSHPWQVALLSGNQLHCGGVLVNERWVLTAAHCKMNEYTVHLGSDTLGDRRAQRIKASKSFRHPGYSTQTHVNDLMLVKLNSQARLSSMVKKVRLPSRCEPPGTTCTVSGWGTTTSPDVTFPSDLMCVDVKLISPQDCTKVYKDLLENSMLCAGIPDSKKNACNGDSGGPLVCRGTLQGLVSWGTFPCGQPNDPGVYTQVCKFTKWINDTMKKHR
ADAM17 inh: ADAM17 inhibitors, primary screen, biochemical, QFRET | Disintegrin and metalloproteinase domain-containing protein 17 (Homo sapiens), P78536 | recombinant ADAM17, EDANS/DABCYL FRET peptide cleavage | inhibition, % at 6.95 µM | 370,000 compounds, 0.83% hits | AID 720648, 2013;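 active = inhibition above the mean of compounds lying between control limits plus 3 SD, set per campaign, cut at about 8.5% in these data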;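 note: 0% = DMSO-only wells as the low control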
ADAM10 inh: human ADAM10 inhibitors, primary screen, biochemical, QFRET, HTS. inhibition, % at 7 µM. recombinant ADAM10, EDANS/DABCYL FRET peptide cleavage, 3 h. AID 720582, 2013. Disintegrin and metalloproteinase domain-containing protein 10 (Homo sapiens), O14672. 370,000 compounds, 0.62% hits;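 active = inhibition above a per-campaign cutoff equal to the mean of compounds falling between control-based bounds plus 3 SD, cut at about 20% in these data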;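 note: 0% = DMSO wells while the 100% control is not disclosed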
FAS-TE inh: FAS thioesterase domain inhibitors, primary screen, biochemical, fluorescence intensity, uHTS; AID 602261, 2012; Fatty acid synthase (Homo sapiens), P49327; inhibition, % at 15 µM; recombinant FAS-TE, OMFH fluorogenic substrate, fluorescence endpoint; 360,000 compounds, 0.67% hits;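 active = compounds whose normalised, plate-corrected inhibition of enzyme fluorescence in the single-dose primary screen is 50% or more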;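 note: 0% = DMSO with enzyme and 100% = substrate without enzyme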
* marks the source's active call; other numbers are inactive results; i = inactive; . = not tested or not shown. Compounds with a hit are over-represented: about 4.6% of the library has one in this group of screens.

SMILES	GRIN3A LBD mod	KLK7 zymogen act	ADAM17 inh	ADAM10 inh	FAS-TE inh
C=C(C)Cn1c(SCC(=O)NN=Cc2c(O)ccc3ccccc23)nnc1-c1ccc(Br)cc1	.	-19	-5	-12	.
COc1cccc(NC(=O)c2cccc(C(=O)Nc3cccc(OC)c3)c2)c1	3	0	-2	15	0
CCOc1ccccc1Nc1cc(C)c2cccc(C)c2n1	-8	-16	-21	-36	32
COC(=O)c1cc2c(c3c4cc(OC)ccc4n(S(=O)(=O)c4ccc(F)cc4)c13)C(=O)N(CC(C)C)C2	.	1	-2	-10	.
O=C(CSc1nncc(=O)[nH]1)NC1CCCCC1	0	-8	-3	-1	-2
Cc1ccc(C(=O)Nc2ccc(C(=O)N/N=C/c3c[nH]c4ccccc34)cc2)cc1	31*	-11	-5	-17	9
O=C(Nc1ccccc1C(=O)O)c1cccc(C(=O)Nc2ccccc2C(=O)O)c1	10*	0	-2	0	-1
Cc1ccccc1C(=O)NC1CCCCN(C)C1=O (stereo unspecified)	.	1	-5	-7	.
O=c1[nH]c(NNC(=S)NCc2ccccc2)nc2c1C1(CCCCC1)Cc1ccccc1-2	26*	-1	-5	-13	-5
COc1cc(/C=N/NC(=O)c2sc(N)c(C#N)c2C)cc(Br)c1O	16*	1	0	3	-3
Cc1cc(C)n(-c2ccc(C(=O)OCC(=O)NCc3ccco3)cc2)n1	21*	0	1	3	-8
O=C(COC(=O)c1c(Cl)cccc1Cl)Nc1ccccc1Br	15*	1	-1	-18	26
C/C(=N\NC(=O)c1ccc(F)cc1)c1ccccn1	12*	0	-2	0	2
COc1ccc(Cl)cc1NC(=O)COC(=O)c1cc(NS(=O)(=O)c2cccs2)ccc1O	25*	0	-9	8	32
c1ccc(C2CCC3(CC2)CCC3NCc2cccs2)cc1 (stereo unspecified)	.	.	-4	-6	.
COc1ccccc1C(=O)NCC(=O)N=Nc1c(O)n(C(C)C)c2ccccc12	255*	-1	0	0	1
O=C(NCc1ccccc1)[C@H]1CCCN1C(=O)[C@H]1CCCN1C(=O)c1ccc(F)c(C(F)(F)F)c1	.	0	-6	-15	.
O=C(N/N=C/c1ccc(C(F)(F)F)cc1)c1ccc(O)cc1	12*	0	1	-5	-2
Cc1ccccc1NC(=O)CSc1ccc(-c2ccc(-n3cccn3)cc2)nn1	1	0	-3	-9	-7
O=C(N/N=C/c1cc(Br)cc([N+](=O)[O-])c1O)c1ccc(NC(=O)c2ccc(F)cc2)cc1	18*	-1	4	11	30
COC(=O)c1ccccc1NC(=O)COC(=O)c1ccccc1N=Nc1ccc(N(C)C)cc1	-3	0	3	5	29
CCCCNC(=O)OCCCN1CCC2(CCC(c3ccccc3)CC2)C1 (stereo unspecified)	.	1	-3	-4	.
O=C(NC(NC(=S)Nc1cccc(C(=O)O)c1)C(Cl)(Cl)Cl)OCc1ccccc1 (stereo unspecified)	-4	0	-1	-3	-8
CCCCNC(=O)C[C@H]1C(=O)N(CCCOC)C2=CCCCC[C@]21C(=O)OC	.	0	2	-2	.
CN(Cc1ccccc1)C(=O)OCc1cn(Cc2ccc(F)cc2)nn1	.	0	1	3	.
N#CCC[C@@H]1CC[C@]2(CCCN(Cc3ccc(Br)cc3)C2)O1	.	-1	-7	-6	.
Cc1cccc(C)c1NC(=O)COC(=O)c1c2c(nc3ccccc13)/C(=C\c1ccc3c(c1)OCO3)CCC2	7	-3	-21	-69	-138
O=C(N/C(=C/c1cccc([N+](=O)[O-])c1)C(=O)N1CCCCCC1)c1cccs1	15*	0	-6	5	13
O=C(COC(=O)CCCOc1ccc(Cl)cc1Cl)NCc1ccc(F)cc1	-10	0	4	2	0
Cc1ccc(-c2nnn(CC(=O)N(Cc3ccccc3)C(C(=O)NC(C)(C)C)c3ccncc3)n2)o1 (stereo unspecified)	14*	.	.	.	-3
